# What was measured:
# Experiment in all cases: DAPPL (digital affinity profiling via proximity ligation, sequencing); 10 mM Tris-HCl pH 7.5, 50 mM NaCl, 1 mM DTT, 4% glycerol, room temperature, 30 min; GST-TFs on glutathione beads, 16-mer random dsDNA library, 0.1% formaldehyde crosslink after washing; high values mean tight binding
# [1] = biological target: T1, FEV (Homo sapiens, UniProt Q99581 1-238); conditions: protein: recombinant; tags: N-terminal GST; dsDNA, one strand shown
# T1 sequence: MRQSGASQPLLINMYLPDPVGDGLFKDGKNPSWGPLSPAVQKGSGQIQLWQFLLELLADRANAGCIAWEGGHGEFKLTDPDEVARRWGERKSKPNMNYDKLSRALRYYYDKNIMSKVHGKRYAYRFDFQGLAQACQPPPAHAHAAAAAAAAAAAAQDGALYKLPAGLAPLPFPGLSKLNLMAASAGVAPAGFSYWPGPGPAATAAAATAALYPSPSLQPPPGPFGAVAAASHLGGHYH
# Method in brief: (§1)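 Binding signal is each hexamer's read frequency for a factor divided by its frequency in the tag-only sample. The factors were GST-fused human transcription factors from yeast, captured on glutathione beads, DNA-barcoded and pooled with that sample. Pools were incubated with 200 nmole of a random double-stranded 16-mer DNA library in Tris/NaCl/DTT/glycerol buffer at room temperature for 30 min, then washed, crosslinked with 0.1% formaldehyde, proximity-ligated with BsaI/T4 ligase (1 h, 37 °C), PCR-amplified and sequenced on an Illumina NextSeq500.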
# [2] = biological target: ETV5 (Homo sapiens, UniProt P41161 1-510); conditions: protein: recombinant; tags: N-terminal GST; dsDNA, one strand shown
# Sequence of ETV5 (P41161 whole entry): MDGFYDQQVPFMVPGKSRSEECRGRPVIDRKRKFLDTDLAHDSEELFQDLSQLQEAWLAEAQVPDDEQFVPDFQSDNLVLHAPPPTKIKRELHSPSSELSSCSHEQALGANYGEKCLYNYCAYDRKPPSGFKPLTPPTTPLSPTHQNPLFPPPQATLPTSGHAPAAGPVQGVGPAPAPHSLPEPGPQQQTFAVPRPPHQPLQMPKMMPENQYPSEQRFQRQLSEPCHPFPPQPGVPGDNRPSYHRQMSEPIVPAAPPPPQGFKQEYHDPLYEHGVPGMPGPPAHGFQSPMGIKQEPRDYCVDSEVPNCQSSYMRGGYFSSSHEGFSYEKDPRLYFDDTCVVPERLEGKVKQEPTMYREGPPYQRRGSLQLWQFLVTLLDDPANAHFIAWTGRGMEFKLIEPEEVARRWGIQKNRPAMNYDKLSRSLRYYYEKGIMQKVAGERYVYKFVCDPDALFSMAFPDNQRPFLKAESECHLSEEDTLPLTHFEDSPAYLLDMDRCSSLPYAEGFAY
# Method in brief: as §1
# [3] = biological target: HSF1 (Homo sapiens, UniProt Q00613 1-529); conditions: protein: recombinant; tags: N-terminal GST; chain copies: 3; dsDNA, one strand shown
# Sequence of HSF1 (Q00613 whole entry): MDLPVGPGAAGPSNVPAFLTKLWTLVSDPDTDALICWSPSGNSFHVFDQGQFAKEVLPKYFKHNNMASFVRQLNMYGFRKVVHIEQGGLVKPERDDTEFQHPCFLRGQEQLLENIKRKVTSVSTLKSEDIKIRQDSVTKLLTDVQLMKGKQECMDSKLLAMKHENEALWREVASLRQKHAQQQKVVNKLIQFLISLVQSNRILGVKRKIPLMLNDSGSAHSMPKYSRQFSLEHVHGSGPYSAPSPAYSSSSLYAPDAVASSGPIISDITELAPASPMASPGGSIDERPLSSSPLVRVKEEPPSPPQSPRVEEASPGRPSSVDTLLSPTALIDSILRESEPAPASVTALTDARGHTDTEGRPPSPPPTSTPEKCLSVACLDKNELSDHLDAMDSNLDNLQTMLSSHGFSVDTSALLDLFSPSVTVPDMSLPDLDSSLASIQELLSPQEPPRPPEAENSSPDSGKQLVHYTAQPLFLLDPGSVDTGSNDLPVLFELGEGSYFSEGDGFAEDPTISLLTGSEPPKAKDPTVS
# Method in brief: as §1
# [4] = biological target: T2, SPIC (Homo sapiens, UniProt Q8N5J4 1-248); conditions: protein: recombinant; tags: N-terminal GST; dsDNA, one strand shown
# T2 sequence: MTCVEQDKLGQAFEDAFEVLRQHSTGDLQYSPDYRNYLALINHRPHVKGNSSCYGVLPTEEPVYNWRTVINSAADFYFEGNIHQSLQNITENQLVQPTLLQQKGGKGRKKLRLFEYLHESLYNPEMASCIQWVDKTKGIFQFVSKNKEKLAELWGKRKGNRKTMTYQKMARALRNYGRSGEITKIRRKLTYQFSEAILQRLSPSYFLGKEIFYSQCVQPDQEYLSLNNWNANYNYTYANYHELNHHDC
# Method in brief: as §1
# [5] = biological target: ELF4 (Homo sapiens, UniProt Q99607 1-663); conditions: protein: recombinant; tags: N-terminal GST; dsDNA, one strand shown
# Sequence of ELF4 (Q99607 whole entry): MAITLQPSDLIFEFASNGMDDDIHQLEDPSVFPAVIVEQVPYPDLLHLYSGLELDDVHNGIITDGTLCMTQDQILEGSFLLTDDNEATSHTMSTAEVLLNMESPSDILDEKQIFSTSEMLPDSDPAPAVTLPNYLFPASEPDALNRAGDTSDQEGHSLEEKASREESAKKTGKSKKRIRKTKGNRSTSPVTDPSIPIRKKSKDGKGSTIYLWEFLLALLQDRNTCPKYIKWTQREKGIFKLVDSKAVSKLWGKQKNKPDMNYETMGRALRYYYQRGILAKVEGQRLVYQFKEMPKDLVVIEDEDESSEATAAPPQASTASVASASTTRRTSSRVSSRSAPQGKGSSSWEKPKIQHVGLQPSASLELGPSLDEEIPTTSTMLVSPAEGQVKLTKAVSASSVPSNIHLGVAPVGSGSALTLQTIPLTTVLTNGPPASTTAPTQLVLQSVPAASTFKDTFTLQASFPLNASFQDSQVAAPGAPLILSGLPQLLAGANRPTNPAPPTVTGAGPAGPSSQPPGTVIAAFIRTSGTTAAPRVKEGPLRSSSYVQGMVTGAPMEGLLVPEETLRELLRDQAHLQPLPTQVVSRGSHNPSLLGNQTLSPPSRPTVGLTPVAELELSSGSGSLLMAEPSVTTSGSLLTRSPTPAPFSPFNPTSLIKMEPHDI
# Method in brief: as §1
# [6] = biological target: T3, ELK4 (Homo sapiens, UniProt P28324-2 1-405); conditions: protein: recombinant; tags: N-terminal GST; dsDNA, one strand shown
# T3 sequence: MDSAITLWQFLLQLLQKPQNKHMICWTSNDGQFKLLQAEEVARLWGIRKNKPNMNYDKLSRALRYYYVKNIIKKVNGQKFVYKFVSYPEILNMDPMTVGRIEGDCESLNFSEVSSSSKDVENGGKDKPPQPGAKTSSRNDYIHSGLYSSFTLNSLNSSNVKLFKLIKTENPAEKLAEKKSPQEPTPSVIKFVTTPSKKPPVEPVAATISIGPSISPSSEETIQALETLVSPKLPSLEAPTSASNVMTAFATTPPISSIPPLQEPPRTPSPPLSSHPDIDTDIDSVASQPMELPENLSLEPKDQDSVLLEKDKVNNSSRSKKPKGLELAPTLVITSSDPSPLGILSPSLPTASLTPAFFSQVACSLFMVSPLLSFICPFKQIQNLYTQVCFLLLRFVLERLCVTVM
# Method in brief: as §1
# [7] = biological target: T4, ETV2 (Homo sapiens, UniProt O00321 1-342); conditions: protein: recombinant; tags: N-terminal GST; dsDNA, one strand shown
# T4 sequence: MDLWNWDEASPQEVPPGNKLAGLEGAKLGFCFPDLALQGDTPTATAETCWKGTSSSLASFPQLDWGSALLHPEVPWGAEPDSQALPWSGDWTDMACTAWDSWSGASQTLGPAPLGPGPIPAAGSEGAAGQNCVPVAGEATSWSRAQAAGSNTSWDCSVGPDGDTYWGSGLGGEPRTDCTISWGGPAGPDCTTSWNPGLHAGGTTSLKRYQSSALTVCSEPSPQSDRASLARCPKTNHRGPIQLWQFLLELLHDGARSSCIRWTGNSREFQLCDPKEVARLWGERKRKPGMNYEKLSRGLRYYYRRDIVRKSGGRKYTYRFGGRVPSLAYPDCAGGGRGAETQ
# Method in brief: as §1
# [8] = biological target: T5, ELF3 (Homo sapiens, UniProt P78545 1-371); conditions: protein: recombinant; tags: N-terminal GST; dsDNA, one strand shown
# T5 sequence: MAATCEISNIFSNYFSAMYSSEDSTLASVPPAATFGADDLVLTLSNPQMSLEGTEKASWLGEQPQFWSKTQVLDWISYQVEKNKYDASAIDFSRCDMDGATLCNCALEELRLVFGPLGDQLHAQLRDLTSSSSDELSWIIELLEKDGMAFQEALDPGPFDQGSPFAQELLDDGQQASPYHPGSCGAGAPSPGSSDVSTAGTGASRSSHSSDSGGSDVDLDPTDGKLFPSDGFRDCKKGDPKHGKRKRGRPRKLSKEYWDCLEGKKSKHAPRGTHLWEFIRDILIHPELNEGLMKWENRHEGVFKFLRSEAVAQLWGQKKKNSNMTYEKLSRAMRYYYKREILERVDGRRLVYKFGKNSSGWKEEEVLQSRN
# Method in brief: as §1
# [9] = biological target: CRX (Homo sapiens, UniProt O43186 1-299); conditions: protein: recombinant; tags: N-terminal GST; dsDNA, one strand shown
# Sequence of CRX (O43186 whole entry): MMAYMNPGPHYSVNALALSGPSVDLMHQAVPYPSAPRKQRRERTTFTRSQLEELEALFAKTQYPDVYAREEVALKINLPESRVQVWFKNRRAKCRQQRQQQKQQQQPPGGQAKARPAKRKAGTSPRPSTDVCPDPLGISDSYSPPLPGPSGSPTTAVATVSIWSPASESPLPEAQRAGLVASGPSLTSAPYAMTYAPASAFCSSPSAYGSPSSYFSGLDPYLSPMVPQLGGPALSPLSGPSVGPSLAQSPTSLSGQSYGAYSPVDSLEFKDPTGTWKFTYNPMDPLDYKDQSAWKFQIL
# Method in brief: as §1
# [10] = biological target: ETV1 (Homo sapiens, UniProt P50549 1-477); conditions: protein: recombinant; tags: N-terminal GST; dsDNA, one strand shown
# Sequence of ETV1 (P50549 whole entry): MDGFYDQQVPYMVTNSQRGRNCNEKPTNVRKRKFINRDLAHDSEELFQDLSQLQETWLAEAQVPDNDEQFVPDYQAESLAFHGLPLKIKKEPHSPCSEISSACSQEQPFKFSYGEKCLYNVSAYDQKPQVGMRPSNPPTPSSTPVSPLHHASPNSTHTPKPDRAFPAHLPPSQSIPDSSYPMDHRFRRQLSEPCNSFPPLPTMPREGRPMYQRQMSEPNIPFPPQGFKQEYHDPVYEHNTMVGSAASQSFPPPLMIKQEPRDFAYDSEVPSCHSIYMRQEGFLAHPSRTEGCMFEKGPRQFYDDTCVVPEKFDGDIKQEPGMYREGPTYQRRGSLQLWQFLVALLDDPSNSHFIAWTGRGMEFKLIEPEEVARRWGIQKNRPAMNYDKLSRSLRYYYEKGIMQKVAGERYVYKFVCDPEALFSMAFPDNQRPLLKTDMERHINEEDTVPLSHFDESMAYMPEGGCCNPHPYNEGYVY
# Method in brief: as §1
# [11] = biological target: T6, ERF (Homo sapiens, UniProt P50548 1-548); conditions: protein: recombinant; tags: N-terminal GST; dsDNA, one strand shown
# T6 sequence: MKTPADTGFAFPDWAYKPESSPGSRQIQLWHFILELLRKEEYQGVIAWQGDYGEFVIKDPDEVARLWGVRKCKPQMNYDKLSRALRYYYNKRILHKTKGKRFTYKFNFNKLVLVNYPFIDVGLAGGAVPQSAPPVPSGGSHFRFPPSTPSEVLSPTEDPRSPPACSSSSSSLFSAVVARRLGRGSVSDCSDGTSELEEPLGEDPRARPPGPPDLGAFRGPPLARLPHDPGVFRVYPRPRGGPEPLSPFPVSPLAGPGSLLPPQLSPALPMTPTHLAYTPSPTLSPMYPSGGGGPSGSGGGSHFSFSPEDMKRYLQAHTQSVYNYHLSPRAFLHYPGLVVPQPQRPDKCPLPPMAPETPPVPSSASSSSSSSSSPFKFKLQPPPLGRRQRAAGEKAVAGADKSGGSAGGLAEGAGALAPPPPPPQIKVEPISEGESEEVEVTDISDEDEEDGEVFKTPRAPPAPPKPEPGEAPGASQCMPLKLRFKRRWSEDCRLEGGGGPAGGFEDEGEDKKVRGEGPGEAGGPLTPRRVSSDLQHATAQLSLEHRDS
# Method in brief: as §1
# [12] = biological target: T7, ETV3L (Homo sapiens, UniProt Q6ZN32 1-361); conditions: protein: recombinant; tags: N-terminal GST; dsDNA, one strand shown
# T7 sequence: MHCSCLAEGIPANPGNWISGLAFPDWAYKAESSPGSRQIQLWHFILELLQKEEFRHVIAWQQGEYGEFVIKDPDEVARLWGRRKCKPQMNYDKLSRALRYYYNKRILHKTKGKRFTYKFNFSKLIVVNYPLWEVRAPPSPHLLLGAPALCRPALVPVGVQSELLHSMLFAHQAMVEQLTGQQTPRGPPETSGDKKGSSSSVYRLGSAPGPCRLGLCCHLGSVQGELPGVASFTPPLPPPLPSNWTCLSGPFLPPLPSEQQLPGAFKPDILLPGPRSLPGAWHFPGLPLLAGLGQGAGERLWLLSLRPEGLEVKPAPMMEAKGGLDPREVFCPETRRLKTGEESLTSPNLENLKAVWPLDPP
# Method in brief: as §1
# [13] = biological target: T8, ETS2 (Homo sapiens, UniProt P15036 1-469); conditions: protein: recombinant; tags: N-terminal GST; dsDNA, one strand shown
# T8 sequence: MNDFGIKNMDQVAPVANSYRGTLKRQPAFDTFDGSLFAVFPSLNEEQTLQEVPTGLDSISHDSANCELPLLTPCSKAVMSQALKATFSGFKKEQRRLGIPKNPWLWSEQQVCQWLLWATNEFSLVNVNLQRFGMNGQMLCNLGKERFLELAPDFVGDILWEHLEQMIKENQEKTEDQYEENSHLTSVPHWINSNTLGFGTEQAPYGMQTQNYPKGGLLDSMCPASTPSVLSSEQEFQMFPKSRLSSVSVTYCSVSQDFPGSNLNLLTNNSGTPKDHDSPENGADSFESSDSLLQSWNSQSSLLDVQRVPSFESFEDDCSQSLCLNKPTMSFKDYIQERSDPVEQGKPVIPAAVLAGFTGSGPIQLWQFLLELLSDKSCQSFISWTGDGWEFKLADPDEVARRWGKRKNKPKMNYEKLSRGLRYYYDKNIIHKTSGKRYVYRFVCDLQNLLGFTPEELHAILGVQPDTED
# Method in brief: as §1
# [14] = biological target: T9, SPDEF (Homo sapiens, UniProt O95238 1-335); conditions: protein: recombinant; tags: N-terminal GST; dsDNA, one strand shown
# T9 sequence: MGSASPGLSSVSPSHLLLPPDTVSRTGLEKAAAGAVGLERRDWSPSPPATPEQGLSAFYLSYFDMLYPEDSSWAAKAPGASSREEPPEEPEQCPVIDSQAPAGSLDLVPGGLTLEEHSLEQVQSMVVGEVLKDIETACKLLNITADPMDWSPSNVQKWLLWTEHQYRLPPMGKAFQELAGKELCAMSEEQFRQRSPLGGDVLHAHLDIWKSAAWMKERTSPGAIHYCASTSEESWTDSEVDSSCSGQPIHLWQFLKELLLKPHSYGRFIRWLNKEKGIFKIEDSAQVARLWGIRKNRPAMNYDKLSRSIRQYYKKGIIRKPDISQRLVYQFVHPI
# Method in brief: as §1
# [15] = biological target: T10, ETV7 (Homo sapiens, UniProt Q9Y603 1-341); conditions: protein: recombinant; tags: N-terminal GST; dsDNA, one strand shown
# T10 sequence: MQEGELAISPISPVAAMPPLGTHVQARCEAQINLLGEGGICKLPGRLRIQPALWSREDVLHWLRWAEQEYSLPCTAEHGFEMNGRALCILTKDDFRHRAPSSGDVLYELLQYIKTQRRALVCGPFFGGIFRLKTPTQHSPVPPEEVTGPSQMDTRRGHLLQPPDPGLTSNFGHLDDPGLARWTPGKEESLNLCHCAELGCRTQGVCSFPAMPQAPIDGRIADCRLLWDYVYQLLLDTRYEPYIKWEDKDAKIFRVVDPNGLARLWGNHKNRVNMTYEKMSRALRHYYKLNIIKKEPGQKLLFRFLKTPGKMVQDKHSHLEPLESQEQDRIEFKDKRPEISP
# Method in brief: as §1
# [16] = biological target: T11, ELF5 (Homo sapiens, UniProt Q9UKW6-2 1-255); conditions: protein: recombinant; tags: N-terminal GST; dsDNA, one strand shown
# T11 sequence: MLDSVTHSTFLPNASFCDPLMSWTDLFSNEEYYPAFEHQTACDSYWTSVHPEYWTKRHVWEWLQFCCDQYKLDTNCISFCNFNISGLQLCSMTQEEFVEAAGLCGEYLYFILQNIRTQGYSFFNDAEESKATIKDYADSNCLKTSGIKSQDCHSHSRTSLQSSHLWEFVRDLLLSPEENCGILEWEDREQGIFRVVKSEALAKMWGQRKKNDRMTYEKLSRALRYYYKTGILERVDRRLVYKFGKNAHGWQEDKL
# Method in brief: as §1
# [17] = biological target: T12, ETV3 (Homo sapiens, UniProt P41162-2 1-143); conditions: protein: recombinant; tags: N-terminal GST; dsDNA, one strand shown
# T12 sequence: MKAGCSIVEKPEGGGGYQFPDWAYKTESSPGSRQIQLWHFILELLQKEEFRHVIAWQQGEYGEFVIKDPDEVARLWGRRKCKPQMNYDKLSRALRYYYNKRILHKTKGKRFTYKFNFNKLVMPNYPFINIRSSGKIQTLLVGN
# Method in brief: as §1
# [18] = biological target: ETV6 (Homo sapiens, UniProt P41212 1-452); conditions: protein: recombinant; tags: N-terminal GST; dsDNA, one strand shown
# Sequence of ETV6 (P41212 whole entry): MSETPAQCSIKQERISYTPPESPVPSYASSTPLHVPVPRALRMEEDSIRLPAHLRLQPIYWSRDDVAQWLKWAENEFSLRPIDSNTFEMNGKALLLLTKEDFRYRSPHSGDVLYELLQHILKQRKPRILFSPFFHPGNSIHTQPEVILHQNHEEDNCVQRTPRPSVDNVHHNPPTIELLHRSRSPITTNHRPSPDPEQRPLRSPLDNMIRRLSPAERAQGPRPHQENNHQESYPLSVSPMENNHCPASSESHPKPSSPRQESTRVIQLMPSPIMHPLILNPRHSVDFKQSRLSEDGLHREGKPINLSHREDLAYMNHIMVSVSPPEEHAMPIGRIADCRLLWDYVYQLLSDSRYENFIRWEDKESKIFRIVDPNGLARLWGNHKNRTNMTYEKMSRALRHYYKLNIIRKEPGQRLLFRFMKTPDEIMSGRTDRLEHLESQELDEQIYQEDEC
# Method in brief: as §1
sequence,measurement,setting,value
AAATCT,binding signal,[1],"1.29 fold enrichment (6-mer frequency, TF over GST control)"
same,binding signal,[2],"1.31 fold enrichment (6-mer frequency, TF over GST control)"
same,binding signal,[3],"1.75 fold enrichment (6-mer frequency, TF over GST control)"
same,binding signal,[4],"1.39 fold enrichment (6-mer frequency, TF over GST control)"
same,binding signal,[5],"1.34 fold enrichment (6-mer frequency, TF over GST control)"
same,binding signal,[6],"1.25 fold enrichment (6-mer frequency, TF over GST control)"
same,binding signal,[7],"1.24 fold enrichment (6-mer frequency, TF over GST control)"
same,binding signal,[8],"1.25 fold enrichment (6-mer frequency, TF over GST control)"
same,binding signal,[9],"2.03 fold enrichment (6-mer frequency, TF over GST control)"
same,binding signal,[10],"1.35 fold enrichment (6-mer frequency, TF over GST control)"
same,binding signal,[11],"1.3 fold enrichment (6-mer frequency, TF over GST control)"
same,binding signal,[12],"1.32 fold enrichment (6-mer frequency, TF over GST control)"
same,binding signal,[13],"1.33 fold enrichment (6-mer frequency, TF over GST control)"
same,binding signal,[14],"1.25 fold enrichment (6-mer frequency, TF over GST control)"
same,binding signal,[15],"1.16 fold enrichment (6-mer frequency, TF over GST control)"
same,binding signal,[16],"1.27 fold enrichment (6-mer frequency, TF over GST control)"
same,binding signal,[17],"1.19 fold enrichment (6-mer frequency, TF over GST control)"
same,binding signal,[18],"1.24 fold enrichment (6-mer frequency, TF over GST control)"

# From article PMC7862700, “An all-to-all approach to the identification of sequence-specific readers for epigenetic DNA modifications on cytosine”
